# Source: PubChem
# GLS inh – inhibitors of human glutaminase (GLS); O94925; GLS enzymatic activity, qHTS titration; Potency, µM (highest dose often 45.5 µM), actives largely listed as inhibitors; 410,000 compounds, 0.21% hits; AID 624170
#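 hKGA; 45 mM KH2PO4 pH 8.2 + 0.02% Tween-20; cpd via pin tool; 1 mM Gln soln; GluOx/HRP/Amplex Red; RT 30 min; fluor. t0 & final.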
# JMJD2A Tudor inh – inhibitors of human JMJD2A Tudor domain | 390,000 compounds, 4.4% hits | O75164 | AlphaScreen JMJD2A-Tudor / H3K4me3 peptide binding | Potency, µM (doses to about 114 µM), hits mostly inhibitors | AID 504339; further: nearly all actives have a fitted effect of over 50% in size
# Target sequence (O75164 whole entry, looked up, the tested form may be a part): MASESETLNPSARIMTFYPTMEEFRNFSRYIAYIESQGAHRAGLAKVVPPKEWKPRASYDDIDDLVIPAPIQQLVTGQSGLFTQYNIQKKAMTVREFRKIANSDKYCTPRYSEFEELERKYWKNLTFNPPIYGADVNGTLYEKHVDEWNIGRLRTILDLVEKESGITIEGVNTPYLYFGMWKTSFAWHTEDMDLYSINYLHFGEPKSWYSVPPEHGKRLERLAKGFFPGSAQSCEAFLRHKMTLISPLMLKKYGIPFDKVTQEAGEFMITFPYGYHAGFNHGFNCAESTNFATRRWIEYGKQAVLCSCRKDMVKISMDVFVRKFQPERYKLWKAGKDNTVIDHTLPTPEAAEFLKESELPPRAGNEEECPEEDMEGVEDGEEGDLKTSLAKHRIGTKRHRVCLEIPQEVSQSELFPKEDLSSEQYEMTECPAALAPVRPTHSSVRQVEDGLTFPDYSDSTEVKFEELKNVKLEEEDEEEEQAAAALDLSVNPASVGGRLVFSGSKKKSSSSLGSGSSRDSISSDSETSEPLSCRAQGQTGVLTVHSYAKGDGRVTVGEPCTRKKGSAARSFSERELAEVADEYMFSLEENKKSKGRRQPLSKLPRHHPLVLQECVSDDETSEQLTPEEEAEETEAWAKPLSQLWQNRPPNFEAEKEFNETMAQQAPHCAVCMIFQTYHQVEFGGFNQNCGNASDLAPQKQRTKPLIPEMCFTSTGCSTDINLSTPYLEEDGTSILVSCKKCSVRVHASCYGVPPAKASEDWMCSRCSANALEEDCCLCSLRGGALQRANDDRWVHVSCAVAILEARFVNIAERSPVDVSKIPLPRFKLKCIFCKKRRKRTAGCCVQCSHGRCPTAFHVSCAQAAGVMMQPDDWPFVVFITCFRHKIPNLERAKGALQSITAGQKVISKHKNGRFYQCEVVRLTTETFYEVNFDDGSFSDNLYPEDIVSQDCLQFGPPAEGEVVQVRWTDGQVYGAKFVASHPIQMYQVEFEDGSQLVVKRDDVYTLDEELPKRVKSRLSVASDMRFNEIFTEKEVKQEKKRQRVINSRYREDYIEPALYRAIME
# G9a block – inhibitors of human histone lysine methyltransferase G9a. Q96KQ7. G9a H3K9 monomethylation, AlphaScreen, 2 h. Potency, µM (titrated, usually from 102 µM), usual class: inhibitors. 350,000 compounds, 8.8% hits. AID 504332; further: nearly all actives have a fitted effect of over 75% in size
#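 G9a (20 nM) was preincubated 15 min with compound, then reacted 2 h at room temperature with 500 nM biotin-H3K9 peptide and 20 µM SAM. Monomethyl-H3K9 detected by AlphaScreen using anti-H3K9me1 antibody.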
# BAZ2B inh – BAZ2B (human) inhibition; Potency, µM (highest dose often 114 µM), usual class: inhibitors; AlphaScreen BAZ2B-H3K14Ac peptide displacement; AID 504333; Q9UIF8; 360,000 compounds, 4.4% hits; further: nearly all actives have a fitted effect of over 60% in size
#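 In this displacement format the biotinylated H3(5-23) peptide acetylated at Lys14 serves as ligand at 50 nM, with BAZ2B at 50 nM in PBS pH 7.4 containing 0.01% Tween-20. Donor and acceptor beads are 10 ug/mL final.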
# HP1b chromo inh – blocks HP1-beta chromodomain binding to methylated histone tails; P83916; AlphaScreen HP1-beta / biotin-H3K9me3 peptide binding; 390,000 compounds, 0.56% hits; Potency, µM (series often up to 114 µM), hits mostly inhibitors; further: nearly all actives have a fitted effect of over 70% in size
#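 HP1-beta protein (50 nM final) preincubated 30 min at room temperature with biotinylated H3(1-18)K9me3 peptide (50 nM) in PBS pH 7.4, 0.01% Tween-20, then compound added for 30 min. AlphaScreen streptavidin donor/nickel chelate acceptor beads (10 ug/mL final), 30 min dark, luminescence read.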
# A number is an active result; . = inactive; ? = inconclusive; / = no result shown; ! = not confirmed by another sample; [ ] = dose if it differs, or a comment. Most compounds without a hit are left out; they make up all but 10% or so of the library. The call rests on the fitted dose curve; in most records, active means well fitted curve in the direction sought with a large enough effect; inconclusive means small, poorly fitted or top-dose-only effect, or another doubt; inactive means no such curve, though single readings can be large; an effect the other way counts as inactive or inconclusive.
SMILES,GLS inh,JMJD2A Tudor inh,G9a block,BAZ2B inh,HP1b chromo inh
COCCCNC(=O)c1ccc(Cn2c(=O)c3ccccc3n(CC(N)=O)c2=O)cc1,.,.,.,.,.
CC1=C(C(=O)Nc2ccc(C)cc2C)C(c2ccccc2[N+](=O)[O-])n2ncc(C(=O)Nc3ccccc3)c2N1 (stereo not given),.,?,7.08µM,.,.
Cc1cc(N2C(=O)C(O)=C(C(=O)c3cccs3)C2c2ccccc2)no1 (stereo not given),.,?,.,.,.
Cc1[nH]n(-c2ccccc2)c(=O)c1C(c1cc(Cl)ccc1O)c1c(C)[nH]n(-c2ccccc2)c1=O,.,45µM,?,?,?
O=C(O)Cc1sc(Nc2ccccc2)nc1-c1ccccc1,.,.,?,.,.
CCc1ccc(NC(=O)c2cc(C(C)=O)n3ccccc23)cc1,.,.,.,.,.
C=CCOC(=O)Nc1c(C(=O)OC)[nH]c2ccccc12,.,.,50µM,.,.
CC1CCN(S(=O)(=O)c2ccc3c(c2)c(=O)c(C(=O)NCc2ccco2)cn3C)CC1,.,.,79µM,.,.
Cc1ccc(C)c(C2=NNC(=NCc3ccccc3)SC2)c1,.,.,35.5µM,.,.
O=C(CN1CCN(S(=O)(=O)c2ccc(Cl)cc2)CC1)Nc1ccc(N2CCOCC2)cc1,.,.,56.2µM,.,.
O=C(NC(=S)Nc1ccc(S(=O)(=O)Nc2nccs2)cc1)c1cccnc1,?,.,44.7µM,?,.
COc1ccc(NC(=O)N2CCC3(CC2)CCN(C(=O)c2ccco2)CC3)cc1,/,/,.[12.7 µM],/,/
COc1ccccc1C(=O)C1CCCN(C(=O)c2ccccc2C(C)=O)C1 (stereo not given),.,.,.[12.7 µM],.,.
O=C(CN1CCCCC1)N/N=C/c1ccc(Cl)cc1,.,.,.,?,.
O=c1c([N+](=O)[O-])c(O)c2cccc3c2n1CCC3,.,?,79.4µM,?,.
CCOc1ccc(N2CC(C(=O)NNC(=O)c3ccc(Br)cc3)CC2=O)cc1 (stereo not given),.,.,.,.,.
COc1ccc(-c2cnnn2-c2ccc(NC(=O)/C=C/c3ccc(OC)c(OC)c3)cc2)cc1,.,.,50µM,.,?
CCOC(=O)c1[nH]c2ccccc2c1NC(=O)CN(C)C,.,.,?,.,.
O=C(CSc1nc(-c2ccccc2)nc2c1Cc1ccccc1O2)Nc1ccccc1,/,/,.,.,/
CN(C)S(=O)(=O)c1cccc(C(=O)N(Cc2ccc(F)cc2)Cc2ccco2)c1,.,.,.[2.33 µM],.,.
c1ccc(Nc2nc(-c3cccs3)cs2)nc1,.,.[11.4 µM],?,?,.
CCOC(=O)C1=CCC(c2ccccc2Cl)N(S(=O)(=O)c2ccc(C)cc2)C1 (stereo not given),.,/,/,/,/
O=C(COC(=O)c1cc(Br)ccc1O)NNC(=O)c1ccc([N+](=O)[O-])cc1,.,.,45µM,.,.
COCC(=O)Nc1nnc(Cc2ccc(OC)c(OC)c2)s1,.,.,.,.,.
COc1ccc(C(O)c2cnc(C)n2Cc2ccccc2)cc1 (stereo not given),.,/,/,/,/
SMILES,GLS inh,JMJD2A Tudor inh,G9a block,BAZ2B inh,HP1b chromo inh
CN(CC(=O)Nc1ccc(Cl)c(C(F)(F)F)c1)C(=O)c1ccc(N2CCOCC2)c([N+](=O)[O-])c1,.,?,32µM,.,?
N#C/C(=C\c1ccc(-c2ccc(Cl)c(C(=O)O)c2)o1)c1nc2ccccc2[nH]1,?,?,.,50µM,.
COc1ccc(N2C(=O)CC(Nc3ccc(C(=O)O)cc3)C2=O)cc1OC (stereo not given),.,.,40µM,.,.
O=C(c1ccc([N+](=O)[O-])cc1)N1CCCC1,.,.,.,.,.
CCN1CCN(CC(O)COCC2COc3ccccc3O2)CC1 (stereo not given),.,.,?,.,.
COc1ccccc1CN(Cc1cc2cc3c(cc2[nH]c1=O)OCCO3)Cc1nnnn1Cc1ccco1,?,35.5µM,?,?,.
N#C/C(=C(/O)c1ccc(Cl)cc1)c1nc2ccccc2[nH]1,.,.,.,.,.
COc1ccc(-n2c(CCC(=O)O)ccc2-c2ccc(F)cc2)c(OC)c1,.,?,40µM,.,.
COc1ccc(NC(C)C(=O)Nc2cccc(S(=O)(=O)N3CCOCC3)c2)cc1OC (stereo not given),.,.,/,/,.
O=C(Nc1ccc(NC(=O)C2CC2)nc1)c1ccccn1,.,45µM,32µM,?,.
Cc1ccc(OC(=O)c2ccncc2)c(C)c1,.,.,.,.,.
O=C(CCS(=O)(=O)c1ccc(Br)cc1)NCCc1ccccc1,.,39.8µM,50.1µM,?,?
COCCn1c(=S)[nH]c2cc(C(=O)N3CCC(C(N)=O)(N4CCCCC4)CC3)ccc2c1=O,.,?,35µM,.,.
O=C(Oc1ccc(F)cc1)c1nc(SCc2ccccc2F)ncc1Cl,.,.,.,.,.
COc1ccc(OC)c(N2Cc3ccccc3C2)c1,.,?,7.9µM,.,.
COCCn1nnnc1C(c1ccc(OC)c(OC)c1)N1CCN(C(=O)c2ccco2)CC1 (stereo not given),.,.,.,.,.
COc1ccc(-c2[nH]ncc2/C=N\NS(=O)(=O)c2ccc(Cl)cc2)cc1,.,.,.[12.7 µM],.,.
CSc1nc2sc3c(c2c(=O)n1-c1ccc(F)c(Cl)c1)CCN(C(C)=O)C3,.,.,.,.,.
CC1CCc2nc3ccc(S(=O)(=O)N4CCC(C(=O)NC(C)c5ccccc5)CC4)cc3c(C(=O)O)c2C1 (stereo not given),.,.,50.1µM,?,.
CCN(CC)c1ccc(NC(=O)CCCOc2cccc(C)c2)cc1,.,10µM,.,.,?
COc1ccccc1OCC(=O)Nc1cccc(S(=O)(=O)NC2=NCCCCC2)c1,.,.,.,.,.
CC1CCN(C2=C(NS(=O)(=O)c3ccc(Br)cc3)C(=O)c3ccccc3C2=O)CC1,.,8.9µM,8.9µM,4.5µM,6.3µM
CCn1c(=O)c(C(=O)CN2CCN(S(=O)(=O)c3ccc(C)cc3C)CC2)c(N)n(Cc2ccccc2)c1=O,.,.,44.7µM,.,.
COc1cccc(CNC(=O)c2cc3c(c(-c4cccc(-c5cccc(C#N)c5)c4)n2)[C@H](CCO)N(S(=O)C(C)(C)C)C3)c1 (stereo not given in full),.,/,/,/,/
COc1cc(NC(=O)c2c(C)oc3ncnc(N4CCCCC4)c23)cc(OC)c1,.,.,.,.,.
Cc1ccc(C)c(NC(=S)Nc2cccc3cnccc23)c1,.,.,22.4µM,.,.
